Measured values published in PubChem BioAssay AID1159580 (chemical genetic matrix, 2015).
The whole screen tested about 5,500 compounds, of which about 2,000 (36%) were called active. About 18% were inconclusive and are not listed. No stated cut-off is given here; in the data, active means normalized growth mostly below about 0.91 (no sharp cut-off); inconclusive means no clear call, values can overlap the other calls; inactive means mostly above about 0.92. The list shows a part of the results.

Test: chemical genetic growth profiling, strain panel (AID 1159580);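 further: tested at 20 µM; growth read once vehicle control cultures reached saturation at 30 °C; 1 = growth at the plate median or of vehicle wells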
Conditions: S. cerevisiae deletion strains, growth OD

Measured: normalized growth

CCC(=O)c1ccc2c(c1)N(CCCN(C)C)c1ccccc1S2
inactive: locus YAL040C, strain CLN3, stronger effect = lower value 0.997 | locus YCL061C, strain MRC1 (second series), stronger effect = lower value 1 | locus YDR150W, strain NUM1, stronger effect = lower value 1.01 | locus YDR363W, strain ESC2, stronger effect = lower value 1.02 | locus YER002W, strain NOP16, stronger effect = lower value 1.01 | locus YGR229C, strain SMI1, stronger effect = lower value 0.986 | locus YJR075W, strain HOC1, stronger effect = lower value 0.985 | locus YNL153C, strain GIM3, stronger effect = lower value 1.16 | locus YNL175C, strain NOP13, stronger effect = lower value 1.02 | locus YNL197C, strain WHI3, stronger effect = lower value 1.05 | locus YNL224C, strain SQS1, stronger effect = lower value 1.07 | locus YNL322C, strain KRE1, stronger effect = lower value 0.971 | locus YOR083W, strain WHI5 (second series), stronger effect = lower value 1 | locus YPL055C, strain LGE1, stronger effect = lower value 0.988
